Compound activity deposited in PubChem by National Center for Advancing Translational Sciences (NCATS).
D1 antag: Antagonist of Human D 1 Dopamine Receptor: qHTS | activity change, negative = inhibition, % at 10 µM | 360,000 compounds, 3.2% hits | D(1A) dopamine receptor (Homo sapiens), P21728 | HEK293 TREx D1 cells, calcium flux, dopamine EC80; active compounds read low; in the data active means activity change below about -30%
Target sequence (P21728 whole entry, looked up): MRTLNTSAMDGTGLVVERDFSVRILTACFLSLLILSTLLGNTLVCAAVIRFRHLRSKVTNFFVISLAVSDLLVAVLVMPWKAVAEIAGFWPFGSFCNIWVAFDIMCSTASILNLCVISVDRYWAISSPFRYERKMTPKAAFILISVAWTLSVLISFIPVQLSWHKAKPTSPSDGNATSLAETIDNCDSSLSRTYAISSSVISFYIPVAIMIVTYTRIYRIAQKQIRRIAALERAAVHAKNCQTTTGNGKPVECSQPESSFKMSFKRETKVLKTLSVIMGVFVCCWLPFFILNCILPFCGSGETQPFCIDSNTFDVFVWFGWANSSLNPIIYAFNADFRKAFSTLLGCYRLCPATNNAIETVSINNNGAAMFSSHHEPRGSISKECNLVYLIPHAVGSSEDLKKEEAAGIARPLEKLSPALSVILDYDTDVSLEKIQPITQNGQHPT
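Inducible Hek293 Trex D1 cells (tetracycline, overnight, 30 C). Calcium dye 30–90 min RT. Antagonist mode: EC80 dopamine added after 180 s compound read.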
D3 antag: qHTS of D3 Dopamine Receptor Antagonist: qHTS; AID 652054, 2013; D(3) dopamine receptor (Homo sapiens), P35462; 360,000 compounds, 2.5% hits; max response, negative = inhibition, %; D3R cells, DiscoveRx beta-arrestin luminescence, antagonist mode; active compounds read low; in the data active means max response below about -50%; inconclusive means no clear call, values can overlap the other calls
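Cells plated overnight at 1500 cells/well, then exposed to library compounds with dopamine controls for 90 minutes at 37 degrees C. DiscoveRx reagent added for 30–60 minutes at room temperature; luminescence read, quantitative HTS format.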
DRD3 agonist: qHTS of D3 Dopamine Receptor Agonist: qHTS; AID 652048, 2013; D3R DiscoveRx beta-arrestin cells, luminescence, 90 min; 410,000 compounds, 0.58% hits; max activation, %; D(3) dopamine receptor (Homo sapiens), P35462; in the data active means max activation above about 30%
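Agonist mode: compounds and dopamine controls were applied to plated cells for 90 min at 37 degrees C after an overnight attachment at 1500 cells/well. Luminescent read-out followed 30 - 60 minutes at room temperature with DiscoveRx detection reagent.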
D1 ag: Allosteric Agonists of the Human D1 Dopamine Receptor: qHTS; HEK293 T-REx D1 cells, calcium flux, agonist mode; activation, % at 2 µM; 360,000 compounds, 1% hits; D(1A) dopamine receptor (Homo sapiens), P21728; AID 504660, 2011; in the data active means activation above about 30%
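Inducible HEK293 T-REx D1 cells, force-coupled to calcium signalling, were plated at 4000 cells/well with tetracycline and held overnight at 30 C. After no-wash calcium dye loading, compound-evoked calcium rise over 180 s flagged agonists.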
D1 potentiator: Potentiators of Human D1 Dopamine Receptor: qHTS | 360,000 compounds, 0.036% hits | potentiation, % at 10 µM | D(1A) dopamine receptor (Homo sapiens), P21728 | HEK293 TREx D1 cells, calcium flux, dopamine EC20 potentiation; in the data active means potentiation above about 30%
Numbers stand for hits; . = inactive; ? = inconclusive; / = no result given. This is a sample that favours compounds with a hit; in the whole collection about 6% have one here.

SMILES | D1 antag | D3 antag | DRD3 agonist | D1 ag | D1 potentiator
Clc1ccc(CNC2CCCC2)c(Cl)c1 | . | ? | . | . | .
C[C@@H](CN1C2=NC[C@H](Cc3ccc(O)cc3)N2C[C@H]1Cc1ccc(O)cc1)NC(=O)CCC1CCCCC1 | . | . | . | . | .
COc1ccc(NC(=O)CC2C(=O)N(c3cccc(OC)c3)C(=O)N2CCC2=CCCCC2)cc1 (configuration not stated) | . | / | . | . | .
CCOc1ccc(CCNC(=O)COC(=O)c2ccc(S(C)(=O)=O)cc2)cc1OCC | . | . | . | . | .
Nc1nonc1-n1nnc(C(=O)N/N=C/c2c(Cl)cccc2Cl)c1CSC1=NCCS1 | . | -53 | . | . | .
Cc1ccc(S(=O)(=O)Nc2ccccc2NS(=O)(=O)c2ccc(C)cc2)cc1 | / | . | . | / | /
CCN(CC)c1ccc(C=C(c2nnnn2-c2ccc(C)cc2)c2nnnn2-c2ccc(C)cc2)cc1 | . | . | . | 32 | .
CCCCC(CC)CNC(=O)CCS(=O)(=O)c1cccc2nonc12 (configuration not stated) | -56.3 | . | . | . | .
O=C(CN(c1ccccc1)S(=O)(=O)c1ccccc1)NCCSc1nc2ccccc2s1 | -63 | . | . | . | .
O=C(NCc1ccccc1)c1cnc(N2CCCCC2)c2ccccc12 | . | / | . | . | .
COc1ccc(NC(=O)Cn2c(=O)n(-c3ccc(OC)cc3)c(=O)c3sc4ccccc4c32)cc1 | . | / | . | . | .
COc1ccccc1-c1noc(CCC(=O)Nc2cc(C(F)(F)F)ccc2Cl)n1 | . | . | 30.1 | . | .
Cc1ccc(NC(=O)CSc2nc3nc(C)cc(C)c3c(=O)[nH]2)cc1 | . | ? | . | . | .
O=c1[nH]c2ccccc2cc1-c1noc(-c2cccnc2)n1 | . | . | 48 | . | .
Cc1[nH]c(C)c(S(=O)(=O)N(Cc2ccccc2)C(C)C)c1C(=O)N1CCCC1 | -34 | . | . | . | .
Cc1cc2c(s1)c1cnn(Cc3c(C)cc(F)cc3C)c(=O)c1n2C | . | / | / | . | .
CN(C(=O)CO)c1c(I)c(C(=O)NCC(O)CO)c(I)c(C(=O)NCC(O)CO)c1I (configuration not stated) | / | / | . | / | /
FC(F)(F)c1ccc(Cl)c(Nc2nnc(-c3ccncc3)s2)c1 | / | -56 | . | / | /
CSc1nnc(C)c(/C=C/Nc2ccc(F)cc2)n1 | . | . | . | 31.8 | .
Cc1ccccc1Cn1ccn(-c2ccc(F)c(F)c2)c(=O)c1=O | . | / | 69 | . | .
Cc1ccc(O)c(N=CC2=C(O)c3ccccc3C2=O)c1 | . | -54 | . | . | .
N#C/C(=C\c1ccc(-c2ccc(C(=O)O)cc2)o1)c1nc2ccccc2[nH]1 | . | . | . | 42.7 | .
COc1c(O)cc2oc(-c3ccc(O)cc3)cc(=O)c2c1O | . | . | . | . | .
O=C1S/C(=C\c2ccc(N3CCOCC3)o2)C(=O)N1Cc1ccc(F)cc1 | . | . | . | 42 | .
CCN1C(=O)c2ccccc2S(=O)(=O)c2ccc(C(=O)NCc3ccccc3)cc21 | . | / | . | . | .
SMILES | D1 antag | D3 antag | DRD3 agonist | D1 ag | D1 potentiator
CCc1ccc(-c2cc(C(=O)N/N=C/c3ccco3)[nH]n2)cc1 | -67 | . | . | . | .
CCN1C(=O)/C(=C\N2CCCc3ccccc32)SC1=S | . | . | . | . | .
Cc1cc(C(=O)N2CC=C(c3ccccc3)CC2)c2ccccc2n1 | -41 | . | . | . | .
O=C(CSc1ccccc1C(=O)NCc1ccccc1)NC1CCCCCCC1 | -84.1 | . | . | . | .
Nc1nonc1-n1nnc(C(=O)N/N=C/C=C/c2ccccc2)c1CSC1=NCCS1 | . | -50 | . | . | .
O=C1NC[C@H](Cc2ccccc2)N(CC2CCN(CCc3ccc(-c4ccccc4)cc3)CC2)C1=O | / | -78 | . | / | /
Cc1ccc(OC(=O)C(F)(F)F)c2c1NCCC2 | . | . | . | . | 34
CCOCCCNC(=O)NC(C)c1c(-n2cccc2)sc2c1CCN(CC)C2 (configuration not stated) | . | / | . | . | .
COc1cccc(NC(=O)C(Sc2nnc(Nc3ccccc3C)s2)c2ccccc2)c1 (configuration not stated) | . | -54.2 | . | . | .
CCCCCC(=O)N1CC2(CC(c3cccc(NC(=O)CC(c4ccccc4)c4ccccc4)c3)=NO2)C[C@@H]1C(N)=O (some centres not stated) | -47.1 | . | . | . | .
CCc1nnc(NS(=O)(=O)c2ccc(NC(=O)C(c3ccccc3)c3ccccc3)cc2)s1 | / | . | . | / | /
CCOc1ccc(/C=C/c2nc(C#N)c(N3CCN(CC)CC3)o2)cc1 | . | / | . | . | .
COc1ccc(CNC(=O)CCC(=O)c2ccc(F)cc2)cc1OC | / | . | . | / | /
COC(=O)CC1c2cc(OC)c(OC)cc2CCN1C(=O)Nc1ccc(C)cc1Cl (configuration not stated) | . | / | . | . | .
COc1cc2nc(CN(C)Cc3ccc(Cl)cc3)[nH]c(=O)c2cc1OC | . | . | . | . | .
CC(C)n1c(-c2ccc(N(C)C)cc2)nc2ccccc21 | -42.6 | . | . | . | .
Cc1c(C(=O)NCc2ccc(N(C)C)cc2)oc2c1-c1nn(Cc3cccc(Cl)c3)cc1CC2 | . | / | . | . | .
C=Cc1nc(Nc2cc(F)cc(F)c2)nc(NC2CCCC2)n1 | . | / | / | . | .
CCC(=O)c1ccc(OC(=O)Cc2ccc(OC)cc2)cc1 | -33 | . | . | . | .
CCOC(=O)c1ccc(NC(=S)N(CCCN2CCCC(C)C2)Cc2ccco2)cc1 (configuration not stated) | -39 | ? | . | . | .
CC(=O)Oc1ccc2oc(/C=C/N(C)C)c([N+](=O)[O-])c2c1 | . | -80 | . | . | .
O=C(CSc1oc(-c2ccc(F)cc2)nc1S(=O)(=O)c1ccc(Cl)cc1)c1ccccc1 | . | / | . | . | .
CCC(C)NC(=O)Cn1c(=O)n(-c2ccc(C)c(C)c2)c(=O)c2c3c(sc21)CCCCC3 (configuration not stated) | . | / | . | . | .
CSCCC(c1nnnn1C1CCCC1)N1CCN(C/C=C/c2ccccc2)CC1 (configuration not stated) | / | -78.0 | . | / | /
Cc1ccc(-n2c(C)c3c(C)nnc(C)c3c2C)cc1C | . | -58 | . | . | .
Cc1cccc(NC(=O)c2ccc(-n3c(C)nnc3C)cc2)c1 | . | / | . | . | .
Cc1cc(C)c(S(=O)(=O)N2CCC(N3CCN(Cc4ccc(F)cc4)C(=O)C3=O)CC2)c(C)c1 | . | / | . | . | .
COc1ccc(C2C(C#N)=C(C)NC3=C2C(=O)c2ccccc23)cc1 (configuration not stated) | . | . | . | . | .
CCC1CN(C(=O)NCc2ccc(F)cc2)c2cc(Cl)ccc2O1 (configuration not stated) | . | . | . | . | .
